According to PubChem BioAssay (Tox21):
Inconclusive results are not listed. Entries that show only a call come without a potency. A number with no mark means an inactive call. Activity calls are given as the source filed them. Unless noted, the call rests on the fitted dose curve; in most records, active means well fitted curve in the direction sought with a large enough effect in the repeat runs; inconclusive means weak or mixed curves; inactive means no such curve, though single readings can be large; an effect the other way counts as inactive or inconclusive.

Assays:
[1] = qHTS assay to identify small molecule antagonists of the glucocorticoid receptor (GR) signaling pathway - cell viability counter screen (AID 720693); further: nearly all actives have a fitted effect of over 55% in size
[2] = qHTS assay for identifying genotoxic compounds that show differential cytotoxicity against isogenic chicken DT40 cell lines with known DNA damage response pathways - wild type cell line (AID 743012); further: nearly all actives have a fitted effect of over 60% in size; further: potency means the concentration at half of the fitted maximal effect
Summary of the method: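 Endpoint: CellTiter-Glo luminescence, 30 min RT. Cells: wild type DT40, 300/well. Exposure: compounds in DMSO, 40 h, 37 C/5% CO2, after ~0.5 h pre-incubation.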

[3] = qHTS assay for identifying genotoxic compounds that show differential cytotoxicity against isogenic chicken DT40 cell lines with known DNA damage response pathways - Rev3 mutant cell line (AID 743014); further: nearly all actives have a fitted effect of over 55% in size; further: potency means the concentration at half of the fitted maximal effect
[4] = qHTS assay for identifying genotoxic compounds that show differential cytotoxicity against isogenic chicken DT40 cell lines with known DNA damage response pathways - Rad54/Ku70 mutant cell line (AID 743015); further: nearly all actives have a fitted effect of over 60% in size; further: potency means the concentration at half of the fitted maximal effect
[5] = qHTS assay to identify small molecule antagonists of the androgen receptor (AR) signaling pathway - cell viability counter screen (AID 743033; further: nearly all actives have a fitted effect of over 45% in size)
[6] = qHTS assay to identify small molecule antagonists of the androgen receptor (AR) signaling pathway using the MDA cell line - cell viability counter screen (AID 743041; further: nearly all actives have a fitted effect of over 45% in size)
Summary of the method: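 Viability read by CellTiter-Fluor fluorescence in the same wells as the antagonist screen, added after 15.5 h of a 16 h, 37C exposure. Human breast carcinoma MDA-kb2 AR-luc cells, compounds co-dosed with agonist R1881.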

[7] = qHTS assay to identify small molecule antagonists of the thyroid receptor (TR) signaling pathway - cell viability counter screen (AID 743064); further: nearly all actives have a fitted effect of over 50% in size
Summary of the method: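 Counter screen for cytotoxicity: compound plus T3 (1 nM final) on GH3.TRE-Luc cells, 23.5 h at 37 °C, then fluorescence viability readout with CellTiter-Fluor.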

[8] = molecular target: Androgen receptor (Homo sapiens) (UniProt P10275); assay: qHTS assay to identify small molecule antagonists of the androgen receptor (AR) signaling pathway (AID 743035; active means well fitted inhibition curve with a large enough effect in the signal ratio in the repeat runs, not every such curve was filed as active; the % refers to the signal ratio)
Sequence of Androgen receptor (Homo sapiens) (P10275 whole entry, looked up): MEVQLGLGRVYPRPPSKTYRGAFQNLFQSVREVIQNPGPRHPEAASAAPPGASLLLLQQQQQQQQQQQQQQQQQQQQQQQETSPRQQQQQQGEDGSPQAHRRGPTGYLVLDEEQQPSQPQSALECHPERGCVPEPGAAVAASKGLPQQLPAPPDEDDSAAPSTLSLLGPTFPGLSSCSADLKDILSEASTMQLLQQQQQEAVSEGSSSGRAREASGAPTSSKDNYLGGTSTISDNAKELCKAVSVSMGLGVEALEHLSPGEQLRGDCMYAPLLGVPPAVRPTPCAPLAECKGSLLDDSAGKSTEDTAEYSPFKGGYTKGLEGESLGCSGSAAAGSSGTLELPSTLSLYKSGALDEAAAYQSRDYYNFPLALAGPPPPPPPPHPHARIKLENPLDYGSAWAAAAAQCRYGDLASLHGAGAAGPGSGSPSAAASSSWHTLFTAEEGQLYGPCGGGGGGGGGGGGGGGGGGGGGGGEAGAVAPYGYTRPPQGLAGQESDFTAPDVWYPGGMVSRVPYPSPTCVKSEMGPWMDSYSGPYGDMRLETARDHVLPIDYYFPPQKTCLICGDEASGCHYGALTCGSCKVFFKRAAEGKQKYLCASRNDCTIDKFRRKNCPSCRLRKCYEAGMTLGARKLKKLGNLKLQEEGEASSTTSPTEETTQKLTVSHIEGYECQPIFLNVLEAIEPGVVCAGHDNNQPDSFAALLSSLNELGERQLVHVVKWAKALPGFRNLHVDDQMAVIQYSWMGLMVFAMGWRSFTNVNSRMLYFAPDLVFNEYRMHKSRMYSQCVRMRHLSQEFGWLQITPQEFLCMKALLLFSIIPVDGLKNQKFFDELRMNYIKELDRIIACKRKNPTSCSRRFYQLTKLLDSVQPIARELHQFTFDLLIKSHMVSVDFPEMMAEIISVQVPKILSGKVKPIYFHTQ
Summary of the method: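 R1881 agonist challenge of a HEK293 UAS-beta-lactamase AR reporter line in the presence of compound (16 h, 37C); signal taken as FRET fluorescence after 2 h with LiveBLAzer B/G substrate at room temperature.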

[9] = molecular target: Androgen receptor (Homo sapiens) (UniProt P10275); assay: qHTS assay to identify small molecule agonists of the androgen receptor (AR) signaling pathway (AID 743036; active means well fitted activation curve with a large enough effect in the signal ratio in the repeat runs, with a control signal flat, not every such curve was filed as active; the % refers to the signal ratio)
Summary of the method: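 In this Tox21 qHTS, 2,000 HEK293 AR-bla cells per well were incubated with compounds for 16 h at 37C and 5% CO2. Fluorescence intensity was recorded 2 h after adding LiveBLAzer B/G FRET substrate at room temperature.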

[10] = molecular target: Androgen receptor (Homo sapiens) (UniProt P10275); assay: qHTS assay to identify small molecule antagonists of the androgen receptor (AR) signaling pathway using the MDA cell line (AID 743042; further: nearly all actives have a fitted effect of over 55% in size)
Summary of the method: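 Antagonist mode: compounds plus R1881 agonist added to MDA-kb2 AR-luc cells, incubated 16 h at 37C. Luciferase reporter luminescence quantified, with multiplexed CellTiter-Fluor readout for cell viability.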

SMILES	outcome [1]	Potency [2]	Potency [3]	Potency [4]	outcome [5]	Potency [6]	Potency [7]	outcome [8]	outcome [9]	outcome [10]
CN(C)CCN(C)CCO	inactive	inactive	inactive	inactive	inactive	inactive	inactive	–	–	–
O=NN(CCCl)C(=O)NC1CCCCC1	inactive	inactive	inactive	inactive	inactive	inactive	inactive	–	–	–
C[Si]1(C)O[Si](C)(C)O[Si](C)(C)O[Si](C)(C)O[Si](C)(C)O1	inactive	inactive	inactive	inactive	inactive	inactive	inactive	–	–	–
CC(=O)OCC(=O)Nc1cc(C#N)cc(NC(=O)COC(C)=O)c1Cl	inactive	inactive	inactive	inactive	inactive	inactive	inactive	–	–	–
CC(C)Cn1cnc2c1c(=O)n(C)c(=O)n2C	inactive	inactive	inactive	inactive	inactive	inactive	inactive	–	–	–
Nc1nnnn1-c1ccccc1	inactive	inactive	inactive	inactive	inactive	inactive	inactive	–	–	–
Cc1ccc2c(c1)C(=O)c1ccccc1C2=O	inactive	48.4 µM (active)	54.3 µM (active)	60.9 µM (active)	inactive	inactive	inactive	–	–	–
C[C@@H](O)C(=O)O	inactive	inactive	inactive	inactive	inactive	inactive	inactive	–	–	–
CCCCCCCCCCCCCCC(=O)NC(CO)CCCCCCCCCCCCCC (configuration not stated)	inactive	inactive	inactive	inactive	inactive	inactive	inactive	–	–	–
O=C(Cn1ccnc1[N+](=O)[O-])NCc1ccccc1	inactive	inactive	inactive	inactive	inactive	inactive	inactive	–	–	–
Cc1cc(C)c(C(=O)O)c(C)c1	inactive	inactive	inactive	inactive	inactive	inactive	inactive	–	–	–
Fc1ccccc1	inactive	inactive	inactive	inactive	inactive	–	inactive	–	–	–
CN(C)CCCCl	inactive	inactive	inactive	inactive	inactive	–	inactive	–	–	–
CC(O)CC(C)O (configuration not stated)	inactive	inactive	inactive	inactive	inactive	inactive	inactive	–	–	–
CO/N=C(/C(=O)N[C@@H]1C(=O)N2C(C(=O)[O-])=C(C[n+]3ccn4ncccc43)CS[C@H]12)c1nsc(N)n1	inactive	inactive	inactive	–	inactive	–	–	–	–	–
CN(C)CCCO[C@@H]1[C@H]2OC(C)(C)O[C@H]2O[C@@H]1C(O)CO (some centres not stated)	inactive	inactive	inactive	–	inactive	inactive	–	–	–	–
CC1c2ccccc2CN1NC(=O)c1ccc(Cl)c(S(N)(=O)=O)c1 (configuration not stated)	inactive	inactive	inactive	inactive	inactive	–	inactive	–	–	–
CN1C[C@@H]2C[C@H]1CN2c1cc2c(cc1F)c(=O)c(C(=O)O)cn2C1CC1	inactive	7.5 µM (active)	9.44 µM (active)	11.9 µM (active)	inactive	–	inactive	–	–	–
CC(C)C1OCCN1CCOC(=O)NCCCCCCNC(=O)OCCN1CCOC1C(C)C (configuration not stated)	inactive	inactive	inactive	inactive	–	–	inactive	inactive	inactive	inactive
CC(C)=CCC[C@@](C)(O)[C@H]1CC=C(C)CC1	inactive	inactive	inactive	inactive	inactive	–	inactive	–	–	–
O=C=NCC1CCCC(CN=C=O)C1 (configuration not stated)	inactive	inactive	inactive	inactive	inactive	inactive	inactive	–	–	–

SMILES	outcome [1]	Potency [2]	Potency [3]	Potency [4]	outcome [5]	Potency [6]	Potency [7]	outcome [8]	outcome [9]	outcome [10]
CC(C)Nc1ccccc1	inactive	inactive	inactive	inactive	inactive	–	inactive	–	–	–
CC(C)(C)NC[C@H](O)COc1cccc2c1CCCC2=O	inactive	inactive	inactive	inactive	–	inactive	–	–	–	–
O=Cc1cc2ccccc2o1	inactive	inactive	inactive	–	inactive	inactive	inactive	–	–	–
C#CCN[C@@H]1CCc2ccccc21	inactive	inactive	inactive	inactive	–	inactive	–	inactive	inactive	inactive
C=CC(=O)OCC1CCCO1 (configuration not stated)	inactive	inactive	inactive	inactive	inactive	–	inactive	–	–	–
CC(=O)C(C)O (configuration not stated)	inactive	inactive	inactive	–	inactive	inactive	inactive	–	–	–
Cn1c(=O)c2c(ncn2CCO)n(C)c1=O	inactive	inactive	inactive	inactive	inactive	–	inactive	–	–	–
c1ccc(B(c2ccccc2)c2ccccc2)cc1	inactive	inactive	inactive	–	inactive	inactive	inactive	–	–	–
CC(C)(CO)C(O)C(=O)NCCCO (configuration not stated)	inactive	inactive	inactive	–	inactive	inactive	–	–	–	–
CC(Oc1cc(Cl)ccc1Cl)C(=O)O (configuration not stated)	inactive	inactive	inactive	–	inactive	–	inactive	inactive	–	inactive
CC1OCCC1=O (configuration not stated)	inactive	inactive	inactive	inactive	inactive	–	inactive	–	–	–
CC(C)[C@H]1CC[C@H](C)C[C@@H]1O	inactive	inactive	inactive	–	inactive	inactive	inactive	inactive	inactive	inactive
CCC(=O)c1c(O)cc(O)cc1O	inactive	inactive	inactive	inactive	–	inactive	–	inactive	–	inactive
Cc1c(N)cccc1Cl	inactive	inactive	inactive	–	inactive	inactive	inactive	–	–	–
C/C=C(\C)C(C)=O	inactive	inactive	inactive	–	inactive	inactive	inactive	inactive	inactive	inactive
NCc1ccc(S(N)(=O)=O)cc1	inactive	inactive	inactive	inactive	–	inactive	inactive	–	–	–
C=CCCCCCCCCC(=O)OCCCC	inactive	inactive	inactive	inactive	inactive	–	inactive	–	–	–
CO[C@@]1(NC(=O)Cc2cccs2)C(=O)N2C(C(=O)O)=C(COC(N)=O)CS[C@@H]21	inactive	inactive	inactive	inactive	inactive	–	inactive	–	–	–
CCCCCCCCCOC(=O)c1ccccc1C(=O)OCCCCCCCCC	inactive	inactive	inactive	–	inactive	–	inactive	–	inactive	inactive
CC(C)CCOC(=O)c1ccccc1	inactive	inactive	inactive	–	inactive	inactive	inactive	–	–	–
CCc1occc(=O)c1O	inactive	inactive	inactive	–	inactive	inactive	inactive	–	–	–

SMILES	outcome [1]	Potency [2]	Potency [3]	Potency [4]	outcome [5]	Potency [6]	Potency [7]	outcome [8]	outcome [9]	outcome [10]
Cc1c(NC(=O)c2cccnc2)c(=O)n(-c2ccccc2)n1C	inactive	inactive	inactive	inactive	–	inactive	–	–	–	–
COC(C)(OC)OC	inactive	inactive	inactive	–	inactive	inactive	inactive	inactive	inactive	inactive
CC(=O)c1cc(C)oc1C	inactive	inactive	inactive	–	inactive	inactive	inactive	inactive	inactive	inactive
C[C@]12CCC(=O)C=C1CC[C@H]1[C@@H]3CC[C@](O)(C(=O)CO)[C@@]3(C)C[C@H](O)[C@@]12F	inactive	23.7 µM (active)	11.9 µM (active)	–	inactive	inactive	inactive	–	–	–
Cc1cccc(Cl)c1	inactive	inactive	–	inactive	inactive	–	inactive	–	–	–
CC(C)NCC(O)c1ccc2ccccc2c1 (configuration not stated)	inactive	15 µM (active)	–	–	inactive	inactive	inactive	–	–	–
C=C(C)[C@@H]1CC=C(C)C(=O)C1	inactive	–	inactive	inactive	inactive	inactive	–	–	–	–
C=CCCCCCCCC	inactive	inactive	inactive	–	inactive	–	inactive	–	–	–
CC(=O)OC1CCCCC1C(C)(C)C (configuration not stated)	inactive	–	inactive	inactive	inactive	inactive	inactive	inactive	–	inactive
Nc1nc(-c2ccccc2)c(Br)c(=O)[nH]1	inactive	inactive	–	inactive	inactive	–	inactive	–	–	–
CNCCS(=O)(=O)O	inactive	inactive	inactive	–	inactive	inactive	inactive	–	–	–
CC(N)CCCC(C)(C)O (configuration not stated)	inactive	inactive	inactive	–	inactive	inactive	inactive	–	–	–
CCC(C)C(=O)OCCc1ccccc1 (configuration not stated)	inactive	inactive	–	inactive	inactive	inactive	–	–	–	–
CC(=O)Nc1ccc(OC(=O)c2ccccc2OC(C)=O)cc1	inactive	inactive	–	inactive	inactive	inactive	inactive	–	–	–
CCCCCC/C=C/C(=O)OC	inactive	inactive	inactive	–	inactive	inactive	inactive	–	–	–
CCCCCCCCCCCCCCCCCC#N	inactive	inactive	inactive	–	inactive	inactive	inactive	–	–	–
c1ccc2c(CC3=NCCN3)cccc2c1	inactive	inactive	inactive	–	inactive	inactive	inactive	–	–	–
Cc1ccnc(N)c1	inactive	–	48.6 µM (active)	48.6 µM (active)	inactive	inactive	–	–	–	–
CCO[Si](CC)(OCC)OCC	inactive	–	inactive	inactive	inactive	–	–	inactive	–	inactive
NCC1(Cc2noc(=O)[nH]2)CCCCC1	inactive	–	inactive	inactive	inactive	inactive	–	–	–	–
CC1CCc2c(N3CCC(O)CC3)c(F)cc3c(=O)c(C(=O)O)cn1c23 (configuration not stated)	inactive	26.6 µM (active)	–	–	inactive	inactive	inactive	–	–	–
